Data published in PubChem BioAssay (EPA / NIEHS).
Active and inactive are the calls of the source. The calls were made as follows: active = hit-call score of the fitted dose curve at least 0.9, where 1 is the maximum; inactive = score below 0.9.

Assay: ATG_Sox_CIS: Attagene CIS-FACTORIAL HepG2 Assay for human SRY-box transcription factor (SOX) (AID 2282960)
Conditions: HepG2 Attagene cis-factorial SOX reporter, mRNA; actives raise or lower the signal
Procedure: ATG_CIS is a cell-based, multiplexed-readout assay that uses HepG2, a human liver cell line, with measurements taken at 24 hours after chemical dosing in a 24-well plate.ATG_Sox_CIS is one of 52 assay component(s) measured or calculated from the ATG_CIS assay. It is designed to make measurements of mRNA induction, a form of inducible reporter, as detected with fluorescence intensity signals by Reverse transcription polymerase chain reaction (RT-PCR) and Capillary electrophoresis technology.Data from the assay component ATG_Sox_CIS was analyzed into 1 assay endpoint. This assay endpoint, ATG_Sox_CIS, was analyzed with bidirectional fitting relative to DMSO as the negative control and baseline of activity. Using a type of inducible reporter, measures of mRNA for gain or loss-of-signal activity can be used to understand the reporter gene at the transcription factor-level as they relate to the gene SOX1. Furthermore, this assay endpoint can be referred to as a primary readout, because this assay has produced multiple assay endpoints where this one serves a reporter gene function. To generalize the intended target to other relatable targets, this assay endpoint is annotated to the dna binding intended target family, where the subfamily is HMG box protein.
Human liver HepG2 cells are transiently transfected with multiple reporter transcription units (MRTUs) in 6-well plates using FuGene 6 reagent (Roche; 3 ml FuGene/1 mg DNA). The MRTU constructs are regulated by a cis-regulating element (promoter). […] A major difference between the CIS and TRANS system is that in CIS activities of endogenous TFs are measured, whereas the TRANS assay evaluates changes in activities of exogenous, chimeric NR-Gal4 proteins. […] At the end of 24 hour incubation, total RNA was isolated using TriZol reagent (Invitrogen). The isolated RNA is then reverse-transcribed using oligo(dT) primer and Mo-MLV reverse transcriptase (Invitrogen) with DNAse I (Ambion) treatment for 30 min. The one-tenth of the produced cDNA was amplified by PCR using Taq DNA polymerase (Invitrogen) and two reporter sequence-specific primers. The PCR products were fluorescently labeled by primer extension with 6-arboxyfluorescein (6-FAM) 5'-labeled reporter sequence-specific primer (2 min at 95 C, 20 s at 68 C and 10 min at 72 C) and these products were digested with 5U of HpaI (New England Biolabs) for 2h at 37 C. The fragments were purified using Qiaquick PCR columns (Qiagen), analyzed on an ABI 3130xL genetic analyzer (Applied Biosystems) with peak positions identified by using a set of X-rhodamine (ROX)-labeled MapMarker1000 molecular weight standards (BioVentures). The raw capillary electrophoresis data was processed using Attagraph software (Attagene).

SMILES	AC50	outcome
O=c1[nH]c2ccc(S(=O)CCN3CCC(Cc4ccc(F)cc4)CC3)cc2o1 (stereo not given)	66.5 µM (active)	–
CCCN(C1CCN(C(=O)C2CCNCC2)CC1)[C@@H]1CCc2ccc(OC)cc2C1	–	inactive
CC(C)(O)c1coc(S(=O)(=O)NC(=O)Nc2c3c(cc4c2CCC4)CCC3)c1	–	inactive
C=CCCCCCCCCC(=O)O	–	inactive
COC(=O)CC(=O)OC	–	inactive
CC[C@H]1CC[C@H](NCc2cc3c(cc2OC)[C@H]2C[C@H]2C(=O)N3C)[C@H](c2ccccc2)N1	–	inactive
CC(C)CC(C)(O)C#CC(C)(O)CC(C)C (stereo not given)	–	inactive
On1ccccc1=S	–	inactive
CC(C)CCCCCCOC(=O)c1ccc(C(=O)OCCCCCCC(C)C)c(C(=O)OCCCCCCC(C)C)c1	–	inactive
CCOC(=O)COc1ccc2c(c1)CC(NCC(O)c1cccc(Cl)c1)CC2 (stereo not given)	–	inactive
Nc1nc2ncc(CNc3ccc(C(=O)N[C@@H](CCC(=O)O)C(=O)O)cc3)nc2c(=O)[nH]1	–	inactive
Fc1ccccc1[C@@H](F)COC1CCC(Nc2ncnc3[nH]ncc23)CC1 (stereo not given in full)	–	inactive
O=C(O)c1cccc(Oc2ccccc2)c1	–	inactive
CCN(C(=O)c1cc(C)cc(OC[C@H](C)Nc2ccncc2)c1)C(C)C	–	inactive
CC1=CC(=O)CC(C)(C)C1	–	inactive
CCCCC(CC)COC(=O)c1ccc(C(=O)OCC(CC)CCCC)cc1 (stereo not given)	–	inactive
COc1cccc(-c2ccc(/C=C\CN3CCCCCC3)cc2Cl)c1	–	inactive
C1=CCCC=CCCC=CCC1	–	inactive
CC(C)CCCCCCCOC(=O)CCCCC(=O)OCCCCCCCC(C)C	–	inactive
CCOCCO	–	inactive

SMILES	AC50	outcome
CC(C)=CCCC(C)CCO (stereo not given)	–	inactive
CCOC(=O)CC(CC(=O)OCC)(OC(C)=O)C(=O)OCC	–	inactive
CC[C@H](C)C(=O)O[C@H]1C[C@@H](C)C=C2C=C[C@H](C)[C@H](CC[C@@H]3C[C@@H](O)CC(=O)O3)[C@H]21	–	inactive
O=C(NS(=O)(=O)/C=C/c1ccccc1)c1ccc(F)cc1Cl	–	inactive
CC[C@H]1OC(=O)[C@H](C)[C@@H](O[C@H]2C[C@@](C)(OC)[C@@H](O)[C@H](C)O2)[C@H](C)[C@@H](O[C@@H]2O[C@H](C)C[C@H](N(C)C)[C@H]2O)[C@](C)(O)C[C@@H](C)C(=O)[C@H](C)[C@@H](O)[C@]1(C)O	–	inactive
C[C@](N)(Cc1ccc(O)c(O)c1)C(=O)O	–	inactive
CC(C)CCO	–	inactive
CNCc1ccc(NC(=O)c2c[nH]c3c2C(=O)CCC3)cc1	–	inactive
Cn1c(=O)c2c(ncn2C)n(C)c1=O	–	inactive
C1N2CN3CN1CN(C2)C3	–	inactive
O=C1CCCCCN1	–	inactive
COc1ccc(-n2nc(C(F)F)cc2-c2ccc(S(C)=O)cc2)cc1 (stereo not given)	–	inactive
CCCCCCc1ccc(O)cc1O	–	inactive
CC(C)=CCC/C(C)=C/CO	–	inactive
CC(=O)OC[C@H]1O[C@@](COC(C)=O)(O[C@H]2O[C@H](COC(C)=O)[C@@H](OC(C)=O)[C@H](OC(C)=O)[C@H]2OC(C)=O)[C@@H](OC(C)=O)[C@@H]1OC(C)=O	–	inactive
CCOC(=O)c1ccc(C2CCC(NC[C@H](O)COc3ccc(O)c(NS(C)(=O)=O)c3)CC2)cc1 (stereo not given in full)	–	inactive
COCCOc1cc2cc(C(=O)NC3CCN(C(C)C)CC3)n(CC(=O)Nc3ccc(Cl)cn3)c2cn1	135 µM (active)	–
O=C(O)CCN(C1(C(=O)NO)CCCC1)S(=O)(=O)c1ccc(Oc2ccc(F)cc2)cc1	–	inactive
O=C1OC(=O)C2C3C=CC(C3)C12 (stereo not given)	–	inactive
CC(O)CN(CCN(CC(C)O)CC(C)O)CC(C)O (stereo not given)	–	inactive
